Measurements: PubChem BioAssay (NCI)
The panel holds about 83,000 compounds, 20% with a hit somewhere; the sample as a whole holds those more often.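 Growth was measured after 48 h exposure to one concentration of compound in 96-well plates. Values under 10 count as active.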 A number with no mark means an inactive call. Calls of active or inactive are those of the source.

Experiments:
Experiment in all cases: NCI-60 one-dose screen, 48 h (100 = growth as untreated, 0 = no growth, -100 = all killed)
Conditions in all cases: 10 µM unless noted
[1] = tested on: SK-MEL-2 melanoma
[2] = tested on: EKVX NSCLC
[3] = tested on: SN12C renal
[4] = tested on: UO-31 renal
[5] = tested on: TK-10 renal
[6] = tested on: ACHN renal
[7] = tested on: CAKI-1 renal
[8] = tested on: A498 renal
[9] = tested on: CCRF-CEM leukemia
[10] = tested on: MOLT-4 leukemia

| SMILES | growth [1] | growth [2] | growth [3] | growth [4] | growth [5] | growth [6] | growth [7] | growth [8] | growth [9] | growth [10] |
| --- | --- | --- | --- | --- | --- | --- | --- | --- | --- | --- |
| O=[N+]([O-])c1ccc(Oc2nc(Nc3ccc(O[C@H]4CO[C@H]5[C@@H]4OC[C@@H]5O)c(Cl)c3)ncc2F)c(Cl)c1 | 21.7% | 43.8% | 15.9% | -9.77% (active) | 44.5% | 19.3% | 7.81% (active) | -2.07% (active) | 25.1% | -3.69% (active) |
| c1ccc(Cc2nn3cc(-c4ccccc4)nc3s2)cc1 | 97% | 95.9% | 103% | 95.4% | 89.5% | 106% | 98.7% | 96.5% | 102% | 93.9% |
| COc1ccc(/C=C2\Oc3cc(OCCN4CCC(Cc5ccccc5)CC4)ccc3C2=O)cc1OC | 104% | 70.4% | 65.6% | 51.9% | 95.3% | 96.8% | 74.2% | 69.7% | 55.9% | 46.7% |
| O=C(Nc1c2ccccc2nc2ccccc12)c1ccccc1CN1C(=O)c2ccccc2C1=O | 43% | 43.1% | 34.6% | 6.41% (active) | 45.6% | 10.8% | 19.1% | -18.9% (active) | 40.8% | 14.9% |
| COc1ccc2sc3c(NCCCNCCO)nc4ccccc4c3c(=O)c2c1 | 102% | 67.2% | 62% | 46.4% | 75% | 57.7% | 44% | 38.1% | 2.35% (active) | 16.4% |
| Cc1nc2cnc(N)c(C#Cc3cncc(C(=O)Nc4ccc(CN5CCN(C)CC5)c(C(F)(F)F)c4)c3)c2nc1C | -33.9% (active) | 7.92% (active) | 9.49% (active) | 2.11% (active) | 4.77% (active) | 0.0511% (active) | -36.4% (active) | -81% (active) | 13.7% | 8.72% (active) |
| CCCCCCNC(=O)Oc1ccc(/C(=C(\C)c2ccc(OC)cc2)c2ccc(OCCN3CCCCC3)cc2)cc1 | 69.2% | 74% | 74.3% | 21.6% | 102% | 84.2% | 72.3% | 88.1% | 66.5% | 41.8% |
| Cc1ccc(-c2nn(C)c(=O)c3noc(-c4ccc(C)cc4)c23)cc1 | 9.26% (active) | 56.5% | 44.1% | 41.7% | 47.4% | 43.5% | 37.7% | 25.6% | 18.9% | 55.8% |
| CN1C(=O)CNC(=O)[C@H](NC(=O)c2nc3ccccc3cc2O)CSSC[C@H]1C(=O)NCCc1nc2ccccc2cc1O | -17.1% (active) | 73.9% | 69.2% | 56.5% | 67.9% | 78.6% | 105% | 131% | 23.5% | 0.111% (active) |
| COc1ccn2c(C(C)=O)cc(C(=O)c3ccc4c(c3)Sc3ccccc3N4)c2c1 | 27.3% | 37.6% | 25.3% | 28.3% | 29.6% | 20.7% | 15.9% | -17.8% (active) | 8.15% (active) | 13.1% |
| COc1ccc(C(=S)N2CCN(c3cccc(C)c3)CC2)cc1OC | 34% | 102% | 75% | 76% | 92.7% | 79.7% | 62.5% | 86.4% | 74% | 54.8% |
| c1ccc2cc(C[n+]3ccn(CCCCCCn4cc[n+](Cc5ccc6ccccc6c5)c4)c3)ccc2c1 | 36% | 37.3% | 34.9% | 97.2% | 83.1% | 72.5% | 95.4% | 10% | 84.2% | 74.9% |
| COc1ccc(NC(=O)n2nc(/C=C\c3ccc(O)c(OC)c3)cc2/C=C\c2ccc(O)c(OC)c2)cc1 | 21.4% | 52.4% | 31.4% | 22.7% | 63.8% | 26% | 38.1% | 82.5% | 11.8% | 12.2% |
| CCOC(=O)C1=C(N)Oc2c(sc3c(CC)cccc23)C1c1ccc(F)cc1 (stereo not given) | 52.1% | 64.1% | 49.1% | 36.2% | 99.1% | 34.1% | 4.96% (active) | -3.69% (active) | 27.6% | 64.2% |
| Cc1ccc(C(=O)NCCNc2nccc(-c3c(-c4cccc(F)c4)nc4sccn34)n2)cc1 | 70.7% | 38.5% | 47.3% | 23% | 75.6% | 29.5% | 40.1% | 32.8% | 49.4% | 56.5% |
| CNc1nc2c(s1)C(c1cc(F)ccc1F)CC(=O)N2 (stereo not given) | 61.3% | 97.8% | 71% | 63.9% | 17% | 87.8% | 51.5% | 34.4% | 40% | 37.3% |
| O=C1/C(=C/c2ccccc2[N+](=O)[O-])Oc2ccc(O)c(O)c21 | 43.1% | 63.9% | 31.1% | 28.7% | 80.4% | 17.7% | 15.1% | 65.7% | 8.79% (active) | 18.1% |
| Cc1ccc(-c2nc(N3CCN(C(=O)Nc4ccc(Cl)c(C(F)(F)F)c4)CC3)c3ccccc3n2)cc1 | 96.5% | 79.4% | 74.8% | 53.6% | 93.7% | 71.5% | 53.6% | 45.9% | 65.8% | 49.2% |
| CN(C)c1ccc2nc3ccc(=[N+](C)C)c([N+](=O)[O-])c-3sc2c1 | 47.2% | 25% | 39.6% | 51.7% | 71.3% | 27.9% | 43.1% | 68.5% | 12.7% | 15.5% |
| c1cc2nc(-c3cn[nH]c3)c3c(c2cc1-c1cn[nH]c1)C1CCC3C1 (stereo not given) | 92.4% | 46.3% | 66% | 40.3% | 97.4% | 44.9% | 28.3% | -6.11% (active) | 69% | 63% |
| CCCCNC(=O)Oc1ccc(/C(=C(\C)c2ccc(Cl)cc2)c2ccc(OCCN3CCCCC3)cc2)cc1 | 98.6% | 76.9% | 80.5% | 58.8% | 87% | 94% | 92.5% | 85.2% | 72.7% | 65.5% |
| CCCCCCCCCCCCCCCCCCOc1ccc(CC(=O)OCC[N+](C)(C)C)cc1 | 115% | 101% | 94.1% | 101% | 93.8% | 99.9% | 90.4% | 119% | 102% | 2.06% (active) |
| NS(=O)(=O)c1ccc(-n2nc(-c3ccc(Cl)cc3)c3ccccc3c2=O)cc1 | 110% | 82.5% | 93.4% | 52.6% | 152% | 94.8% | 95.9% | 123% | 70.3% | 59.5% |
| CC1=C([Se]CC(OC(=O)[C@@H](CSSC(C)(C)C)NC(=O)OC(C)(C)C)C(=O)NC(C)(C)C)C(=O)c2ccccc2C1=O (stereo not given in full) | 7.82% (active) | -74.2% (active) | -73.3% (active) | 15.4% | -96% (active) | -83% (active) | -52.1% (active) | -28.9% (active) | -21.6% (active) | 15.8% |
